Common to all, as to experiment: glycan array binding signal (z-score within array); higher = stronger binding
What all share (conditions): glycan notation: IUPAC condensed, linker removed

Test [1] concerns the target GlcNAc(b1-4)GlcNAc(b1-4)GlcNAc. In outline:
(§1)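 Arrays were curated from the Consortium for Functional Glycomics database, 3228 in total, and kept only where the protein sequence was available. Binding is expressed as a within-array Z-score. This score was averaged across arrays of the same protein sequence at different concentrations or buffers and across linkers, and negative values can be read as non-binding.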

The target of test [2] is Neu5Ac(a2-3)Gal(b1-3)GlcNAc(b1-2)Man(a1-3)[Neu5Ac(a2-3)Gal(b1-3)GlcNAc(b1-2)Man(a1-6)]Man(b1-4)GlcNAc(b1-4)GlcNAc. The method in brief:
as §1

In test [3] the target is Neu5Ac(a2-3)Gal(b1-3)GlcNAc(b1-3)Gal(b1-3)GlcNAc. The method in brief:
as §1

Test [4] has as its target Neu5Ac(a2-3)Gal(b1-3)GlcNAc(b1-3)GalNAc. The method in brief:
as §1

In test [5] the target is Neu5Ac(a2-3)Gal(b1-4)GlcNAc(b1-3)Gal. The method in brief: as §1
Test [6] concerns the target Neu5Ac(a2-3)Gal(b1-4)GlcNAc(b1-3)Gal(b1-4)GlcNAc(b1-6)[Gal(b1-3)]GalNAc. The method in brief:
as §1

For test [7], the target named is Neu5Ac(a2-3)Gal(b1-4)GlcNAc6S. The method in brief:
as §1

Another test addresses Neu5Ac(a2-6)Gal. In outline: as §1
Test [8] addresses Neu5Ac(a2-6)Gal(b1-4)GlcNAc(b1-2)Man(a1-3)[GlcNAc(b1-4)][Neu5Ac(a2-6)Gal(b1-4)GlcNAc(b1-2)Man(a1-6)]Man(b1-4)GlcNAc(b1-4)GlcNAc. In outline:
as §1

For test [9], the target named is Neu5Ac(a2-6)Gal(b1-4)GlcNAc(b1-3)Gal(b1-4)[Fuc(a1-3)]GlcNAc(b1-3)Gal(b1-4)[Fuc(a1-3)]GlcNAc. In outline:
as §1

Test [10] addresses Neu5Ac(a2-6)GalNAc(b1-4)GlcNAc6S. The method in brief: as §1
Test [11] addresses Neu5Ac(a2-8)Neu5Ac(a2-8)Neu5Ac(a2-3)Gal(b1-4)Glc. The method in brief: as §1
For test [12], the target named is Neu5Gc(a2-3)Gal(b1-3)[Fuc(a1-4)]GlcNAc. In outline: as §1

Many of the other results were omitted from the sample, so the strongest signals are more common in it than they were.

Experimental findings from the supplement of paper PMC8728848 are described below.

B1: MFG-E8 (Mus musculus), P21956 (protein)
chain: MQVSRVLAALCGMLLCASGLFAASGDFCDSSLCLNGGTCLTGQDNDIYCLCPEGFTGLVCNETERGPCSPNPCYNDAKCLVTLDTQRGDIFTEYICQCPVGYSGIHCETETNYYNLDGEYMFTTAVPNTAVPTPAPTPDLSNNLASRCSTQLGMEGGAIADSQISASSVYMGFMGLQRWGPELARLYRTGIVNAWTASNYDSKPWIQVNLLRKMRVSGVMTQGASRAGRAEYLKTFKVAYSLDGRKFEFIQDESGGDKEFLGNLDNNSLKVNMFNPTLEAQYIKLYPVSCHRGCTLRFELLGCELHGCSEPLGLKNNTIPDSQMSASSSYKTWNLRAFGWYPHLGRLDNQGKINAWTAQSNSAKEWLQVDLGTQRQVTGIITQGARDFGHIQYVASYKVAHSDDGVQWTVYEEQGSSKVFQGNLDNNSHKKNIFEKPFMARYVRVLPVSWHNRITLRLELLGC
Take B1: the “glycan array binding signal (z-score)” value was -0.582 in test [1]; -0.096 in [2]; -1.04 in [3]; 0.592 in [4]; 0.469 in test [5]; -0.309 in test [6]. The “glycan array binding signal (z-score)” value in [7] is -0.285; in the test with Neu5Ac(a2-6)Gal, 0.316; in test [8] it was 0.277; in test [9], -0.437; in [10] it was 3.05; in [11] it was -0.889. Further, in test [12], the “glycan array binding signal (z-score)” value came to 2.55.
